# According to PubChem BioAssay (NCATS):
# Records with an inconclusive call do not appear. Entries that show only a call come without a potency. Calls of active or inactive are those of the source. Unless noted, the call rests on the fitted dose curve; in most records, active means well fitted curve in the direction sought with a large enough effect; inconclusive means small, poorly fitted or top-dose-only effect, or another doubt; inactive means no such curve, though single readings can be large; an effect the other way counts as inactive or inconclusive.
# Legend:
# [1] = target: Glutathione peroxidase 1 (Homo sapiens) (UniProt P07203); test: Primary qHTS Assay for Inhibitors of Recombinant Selenoprotein Glutathione Peroxidase 1 (GPX1) (AID 1845191); further: nearly all actives have a fitted effect of over 65% in size
# How it was run: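 NADPH consumption tracked by fluorescence at 340/450 nm between t=0 and t=15 min, room temperature. Final mix: 10 nM GPX1, 100 nM glutathione reductase, 1 mM GSH, 0.5 mM NADPH, 0.5 mM cumene hydroperoxide, 0.01% BSA; 30 min compound–enzyme preincubation.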
# [2] = target: Phospholipid hydroperoxide glutathione peroxidase GPX4 (Homo sapiens) (UniProt P36969); test: Primary qHTS Assay for Inhibitors of Recombinant Selenoprotein Glutathione Peroxidase 4 (GPX4) (AID 1845192); further: nearly all actives have a fitted effect of over 65% in size
# How it was run: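 NADPH consumption followed by fluorescence at 340/450 nm, t=0 and after 15 min at room temperature. Reaction started with cumene hydroperoxide (0.5 mM final) after 30 min compound–GPX4 preincubation; final 200 nM GPX4, 100 nM GR, 1 mM GSH, 0.5 mM NADPH.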
# [3] = target: Luciferin 4-monooxygenase (Photinus pyralis) (UniProt P08659); test: Primary firefly luciferase (FLuc) qHTS assay for identification of artifact compounds. (AID 1845220); further: nearly all actives have a fitted effect of over 60% in size
# How it was run: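 Cell-free, 1536-well qHTS. Buffer pH 7.6 with 0.01% Tween-20 and 0.05% BSA; 10 uM D-luciferin, 10 uM ATP; 10 nM P. pyralis luciferase; luminescence after 5 min.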
# [4] = Primary fluorescence-based thiol-reactive (MSTI) qHTS assay for identification of artifact compounds. (AID 1845221); further: nearly all actives have a fitted effect of over 65% in size; further: potency means the concentration at half of the fitted maximal effect
# How it was run: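 qHTS titration of compound; 4 uM MSTI, PBS pH 7.4, 2% DMSO; 1 h RT, dark; fluorescence 525/598 nm; normalized to Acetyl-MSTI and MSTI; 4-parameter Hill fit.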
# [5] = system: Nanoluciferase (engineered Oplophorus gracilirostris luciferase); test: Primary Nanoluciferase (NLuc) qHTS assay for identification of artifact compounds. (AID 1845222); further: series mostly up to about 54 µM
# How it was run: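 Compounds are pinned into diluted (1:55) conditioned medium of NLuc-expressing S16 cells and held 15 min at room temperature protected from light. Nano-Glo substrate follows, and luminescence is read 5 min later.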
# [6] = Primary redox qHTS assay for identification of artifact compounds. (AID 1845223)
# How it was run: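 Redox-cycling detection via DTT (250 uM final) oxidation coupled to Amplex Red (25 uM)/HRP (250 mU/mL) in HBSS. 15 min preincubation plus 30 min after DTT, room temperature. Ex/Em 525/598 nm; 4-parameter Hill fit against DMSO and 10 uM DA3003.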
# [7] = qHTS drug screen for cell cycle checkpoint inhibitors in PARPi-resistant BRCA-mutant ovarian cancer cell lines. (AID 1963452; calls by dose curve); settings: PEO1/OlaR viability, CellTiter-Glo luminescence, 96 h, stronger effect = lower value
# How it was run: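 PEO1, PEO4 and PEO1/OlaR ovarian cancer cells, 600 per well, exposed 96 h at 37C to a dilution series. Viability read by CellTiter-Glo luminescence, normalized to DMSO and empty wells; activity summarized as Z-AUC.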
# [8] = measured here: PEO1 parental Z-AUC
# Sequence of Glutathione peroxidase 1 (Homo sapiens) (P07203 whole entry, looked up): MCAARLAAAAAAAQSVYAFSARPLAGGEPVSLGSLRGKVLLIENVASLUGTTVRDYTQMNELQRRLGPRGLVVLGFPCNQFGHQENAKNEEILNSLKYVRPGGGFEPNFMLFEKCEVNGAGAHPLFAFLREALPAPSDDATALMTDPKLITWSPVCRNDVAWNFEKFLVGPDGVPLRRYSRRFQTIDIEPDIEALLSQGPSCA
# Sequence of Phospholipid hydroperoxide glutathione peroxidase GPX4 (Homo sapiens) (P36969 whole entry, looked up): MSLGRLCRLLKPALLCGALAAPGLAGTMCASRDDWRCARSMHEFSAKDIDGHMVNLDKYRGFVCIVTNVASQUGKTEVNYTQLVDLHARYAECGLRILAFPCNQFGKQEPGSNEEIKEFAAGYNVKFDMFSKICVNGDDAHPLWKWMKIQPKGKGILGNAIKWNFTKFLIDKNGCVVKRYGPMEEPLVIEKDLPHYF
Compound,Potency [1],Potency [2],Potency [3],Potency [4],Potency [5],Potency [6],Z-AUC [7],"Z-AUC [7, 8]",Z-AUC ([7]; measured here: PEO4 Z-AUC)
O=C1NCc2nc3ccccc3c(=O)n2C1Cc1c[nH]c2ccccc12 (centres undefined),inactive,inactive,inactive,inactive,inactive,inactive,,,
Cc1nn(C)c(COc2ccc(N3CCN(S(=O)(=O)N(C)C)CC3)cc2)c1-c1cccc2c(CCCOc3cccc4ccccc34)c(C(=O)O)n(CCN3CCOCC3)c12,inactive,inactive,inactive,inactive,inactive,inactive,0.0442 (inactive),0.77,0.53
C[C@H]1C[C@H]2[C@@H]3CCC4=CC(=O)C=C[C@]4(C)[C@@]3(F)[C@@H](O)C[C@]2(C)[C@@]1(O)C(=O)COP(=O)(O)O,inactive,inactive,inactive,inactive,inactive,inactive,,,
NC(Cc1c[nH]c2ccccc12)C(=O)NC(CCC(=O)O)C(=O)O (centres undefined),inactive,inactive,inactive,inactive,inactive,inactive,,,
CCCCN(CCCC)C(=O)CN1C[C@H](c2ccc3c(c2)OCO3)[C@@H](C(=O)O)[C@@H]1c1ccc(OC)cc1,inactive,inactive,inactive,inactive,inactive,inactive,0.882 (inactive),0.661,0.129
OCc1ccccc1O[C@@H]1O[C@H](CO)[C@@H](O)[C@H](O)[C@H]1O,inactive,inactive,inactive,23.8 µM (active),inactive,inactive,1.58 (inactive),1.17,0.966
Cc1cccc(-c2[nH]c(CNc3ccccc3F)nc2-c2ccc3ncnn3c2)n1,inactive,inactive,inactive,inactive,inactive,inactive,-0.298 (inactive),0.223,-0.0692
O=C(/C=C/c1ccc(O)cc1)OC[C@]12O[C@H]1[C@@H](O)[C@@H]1C=CO[C@@H](O[C@@H]3O[C@H](CO)[C@@H](O)[C@H](O)[C@H]3O)[C@@H]12,inactive,inactive,inactive,inactive,inactive,inactive,,,
CN1C(=O)N[C@@H](Cc2c[nH]c3c(Cl)cccc23)C1=O,inactive,inactive,inactive,inactive,inactive,inactive,-0.9 (inactive),-0.75,-0.721
CNc1nc(Nc2cnn([C@H]3CCN(C4COC4)C[C@@H]3F)c2Cl)ncc1C(F)(F)F,inactive,inactive,inactive,inactive,inactive,inactive,-0.479 (inactive),-0.0727,0.0395
C[C@H]1CC[C@@]2(OC1)O[C@H]1CC3C4CC=C5C[C@H](O)C[C@@H](O[C@@H]6O[C@@H](C)[C@H](O)[C@@H](O)[C@H]6O[C@@H]6O[C@@H](C)[C@H](O)[C@@H](O)[C@H]6O)[C@]5(C)C4CC[C@]3(C)[C@H]1[C@@H]2C (some centres undefined),inactive,inactive,inactive,inactive,inactive,inactive,,,
C[C@@H]1C(=O)O[C@H]2CC34[C@H]5C[C@@H](C(C)(C)C)C36[C@@H](OC(=O)[C@@H]6O)O[C@@]4(C(=O)O5)[C@]21O (some centres undefined),inactive,inactive,inactive,inactive,inactive,inactive,,,
C[C@@H]1C[C@H]2[C@@H]3CCC4=CC(=O)C=C[C@]4(C)[C@@]3(F)[C@@H](O)C[C@]2(C)[C@@]1(O)C(=O)COP(=O)(O)O,inactive,inactive,inactive,inactive,inactive,inactive,,,
CCNC(=O)CCC/C=C\C[C@@H]1[C@@H](/C=C/C(O)CCc2ccccc2)[C@@H](O)C[C@@H]1O (some centres undefined),inactive,inactive,inactive,inactive,inactive,inactive,1.72 (inactive),1.41,1.49
CCCOc1ccn2c(C(C)=O)cc(-c3ccccc3S(C)(=O)=O)c2c1,inactive,inactive,inactive,inactive,inactive,inactive,2.02 (inactive),1.76,1.78
O=C(C1CC1)N1CC[C@@H](Cc2n[nH]c(=O)n2-c2ccc(-c3ccc4occc4c3)cc2)C1,inactive,inactive,inactive,inactive,inactive,inactive,1.31 (inactive),0.792,0.425
c1ccc(C(OC2CCN(CCCc3nn[nH]n3)CC2)c2ccccc2)cc1,inactive,inactive,inactive,inactive,inactive,inactive,,,
C=C1CC2(C(=O)O)CC1CCC2C1(C)CCCC2(C)C(=O)OC(O)C21 (centres undefined),inactive,inactive,inactive,inactive,inactive,inactive,,,
Cc1cc(Nc2ncc(Cl)c(Nc3ccccc3S(=O)(=O)C(C)C)n2)c(OC(C)C)cc1C1CCNCC1,inactive,inactive,inactive,inactive,inactive,inactive,-1.77 (inactive),-0.797,-0.548
